Data reported in PubChem BioAssay AID1903 (Southern Research Specialized Biocontainment Screening …, 2009).
Out of some 310,000 compounds screened, about 1,200 (0.39%) were called active. How the calls were made is not given here. Not all results are given here. Results with a measured potency or affinity are listed apart.

Target: Large T antigen (Simian virus 40) (UniProt P03070)
Assay: TAg ATPase/helicase activity blockers – biochemical (AID 1903)
Conditions: SV40 large T antigen ATPase/helicase inhibition assay; at 20 µM; hits give high values

Large T antigen (Simian virus 40), sequence (P03070 whole entry, looked up): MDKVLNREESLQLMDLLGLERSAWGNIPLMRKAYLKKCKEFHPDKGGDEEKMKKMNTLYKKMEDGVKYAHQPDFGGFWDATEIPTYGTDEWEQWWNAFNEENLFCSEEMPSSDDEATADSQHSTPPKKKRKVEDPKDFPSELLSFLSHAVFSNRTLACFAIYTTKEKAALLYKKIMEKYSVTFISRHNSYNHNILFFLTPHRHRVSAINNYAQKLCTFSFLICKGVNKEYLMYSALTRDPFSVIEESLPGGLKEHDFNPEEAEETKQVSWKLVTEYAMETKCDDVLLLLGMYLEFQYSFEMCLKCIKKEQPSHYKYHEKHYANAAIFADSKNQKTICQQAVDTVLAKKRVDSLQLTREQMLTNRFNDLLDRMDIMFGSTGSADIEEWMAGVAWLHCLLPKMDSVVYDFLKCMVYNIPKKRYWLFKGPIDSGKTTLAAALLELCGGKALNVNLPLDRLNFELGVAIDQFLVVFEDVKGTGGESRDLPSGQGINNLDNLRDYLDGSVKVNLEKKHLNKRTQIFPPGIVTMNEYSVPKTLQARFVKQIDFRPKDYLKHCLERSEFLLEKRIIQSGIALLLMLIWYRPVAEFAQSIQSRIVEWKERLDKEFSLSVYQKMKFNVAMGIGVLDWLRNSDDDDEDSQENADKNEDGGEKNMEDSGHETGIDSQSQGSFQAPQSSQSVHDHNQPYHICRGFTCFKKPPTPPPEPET

inhibition, inactive:
Cc1ccc(C)n1-c1sc2c(c1C#N)CCCC2 7.49%
Cc1cc(/C=C2/NC(=O)NC2=O)c(C)n1-c1sc2c(c1C#N)CCCC2 17.3%
CCOC(=O)N1CCC(N2CCN(S(=O)(=O)c3ccc(OC)cc3)CC2)CC1 4.73%
COc1ccc(OC)c(-n2c(SCC(=O)Nc3cc(C)on3)nnc2-c2c[nH]c3ccccc23)c1 -1.81%
CCN1CC2([N+](=O)[O-])CC=C(OC)C([N+](=O)[O-])(C1)C2 (stereo not given) -0.47%
N#CCn1c(Cc2ccccc2)nc2ccccc2c1=O 10.6%
CN(C)Cc1nc2ccccc2c(=O)n1CC#N 8.3%
O=Cc1cn(-c2ccccc2)nc1-c1ccc(F)cc1 3.65%
Cc1ccc2c(c1)N(C(=O)CCC(=O)N1CCCCC1)CCO2 9.22%
N#Cc1c(-c2cccc(Br)c2)cc(-c2ccco2)[nH]c1=O 4.79%
COc1ccc(-c2cc(-c3ccco3)[nH]c(=O)c2C#N)cc1OC 33.5%
COc1ccc(-c2cc(-c3ccco3)[nH]c(=O)c2C#N)cc1 33.2%
N#Cc1c(-c2ccccc2)cc(-c2ccccc2)[nH]c1=O -4.42%
O=C(NCCN1CCCCCC1)C1CCC(CNS(=O)(=O)c2cccc3cccnc23)CC1 (stereo not given) 10.5%
CCCN1CCN(CCCNC(=O)CCN2C(=O)COc3ccccc32)CC1 15.1%
COc1ccc(CCNC(=O)Cn2cnc3scc(-c4ccccc4)c3c2=O)cc1OC 5.46%
Cn1nc(C(=O)Nc2ccc(S(=O)(=O)N3CCCC3)cc2)ccc1=O 0.66%
Cc1ccc(C(=O)Nc2ccncc2)cc1[N+](=O)[O-] 13%
Nc1n[nH]c(N)c1N=Nc1ccc(F)cc1 13.8%
Cc1ccc(N=Nc2c(N)n[nH]c2N)cc1 25%
COc1cc2[nH]c3c(=O)n4c(nc3c2cc1OC)SCCC4 7.73%
Cc1cccc(NNC(=O)C2CCC2)c1 10.2%
N#Cc1c(NC(=O)/C=C/c2ccco2)sc2c1CCCC2 11.5%
N#Cc1c(NC(=O)c2ccco2)sc2c1CCC2 28.5%
O=C(CCc1nnc2ccc(NCc3ccco3)nn12)Nc1ccccc1F 14.6%
CCN(c1ccccc1)S(=O)(=O)c1cccc(C(=O)NCC(c2ccco2)N2CCCC2)c1 (stereo not given) 20.1%
CCN(CC)S(=O)(=O)c1ccc(NC2=NS(=O)(=O)c3ccccc32)cc1 5.33%
O=S1(=O)N=C(Nc2ccc(N3CCOCC3)cc2)c2ccccc21 7.37%
CN(C)CCOC(=O)C12CC3(C)CC(C)(CC(C)(C3)C1)C2 20.7%
COc1cc(/C=C2\S/C(=N/S(=O)(=O)c3ccccc3)NC2=O)c([N+](=O)[O-])cc1OC 23%
COc1ccc(S(=O)(=O)/N=C2/NC(=O)/C(=C\c3cc(OC)c(OC)cc3[N+](=O)[O-])S2)cc1 31.5%
Cc1ccnc(NC(c2ccccc2O)c2oc(CO)cc(=O)c2O)c1 (stereo not given) 13.4%
COc1cccc(CN2CCN(Cc3nc4c(s3)CCCC4)CC2CCO)c1 (stereo not given) 7.56%
N#Cc1ccc(Oc2ccc(S(=O)(=O)N3CCOCC3)cn2)cc1 8.88%
O=C1Nc2ccccc2/C1=C/c1ccccc1Cl 4.98%
O=C1NC(=O)/C(=C/c2ccccc2Cl)N1 2.2%
O=C1CCC(C(=O)OCC(=O)c2ccccc2)N1 (stereo not given) -3.04%
Cc1ccc([C@@H]2[C@@H]3C(=O)N(C)C(=O)[C@@H]3[C@]3(C)C(=O)N(Cc4ccccn4)CC(=O)N23)o1 21.8%
CC1=Nc2cccc3cccc(c23)N1 14.5%
CC(C)C1=Nc2cccc3cccc(c23)N1 31.8%
NS(=O)(=O)c1ccc(CNS(=O)(=O)c2ccc3ccccc3c2)cc1 8.92%
O=S1(=O)N=C(N(CCO)/N=C/c2ccccc2)c2ccccc21 -0.93%
CC(=O)Nc1ccc2c(c1)CCc1ccccc1-2 2.87%
O=C(O)CCCc1ccc2c(c1)CCc1ccccc1-2 4.11%
CCCCNC(=S)NNC(=O)c1c(Cl)c(C)nn1C 13.2%
Cc1ccc(C(=O)/C=C/c2ccc(-c3ccccc3[N+](=O)[O-])o2)cc1 -1.93%
COC(=O)c1ccccc1-c1ccc(/C=C2\C(=O)N(c3ccccc3)N=C2c2ccccc2)o1 -14%
CC1=NN(c2ccc(Br)cc2)C(=O)/C1=C/c1ccc(-c2ccccc2C(=O)O)o1 33.3%
CCSC1=N/C(=C\c2ccc(-c3ccccc3[N+](=O)[O-])o2)C(=O)S1 45.4%
CCN1C(=O)/C(=C\c2ccc(-c3ccc([N+](=O)[O-])cc3OC)o2)SC1=Nc1cccc(C(=O)O)c1 13.7%
COc1ccc(OC)c(CNc2ccc([N+](=O)[O-])cc2C)c1 -3.94%
COc1ccc(Br)cc1S(=O)(=O)n1c([N+](=O)[O-])cnc1C -1.15%
C=CCn1cccc(C(=O)Nc2ccc(C)c(C)c2)c1=O 10.4%
Cc1ccc(CNC(=O)COC(=O)Cc2ccc(-c3ccccc3)cc2)cc1 1.94%
CCc1nnc(NC(=O)CCN2C(=O)C3CCCCC3C2=O)s1 (stereo not given) 8.24%
CCOC(=O)C(C)Sc1nc2c(c(=O)[nH]c(=O)n2C)n1C/C=C(/C)Cl (stereo not given) 0.445%
CN(C)/C=C/c1oc2ccc(O)cc2c1[N+](=O)[O-] 32%
CC(=O)Oc1ccc2oc(/C=C/N(C)C)c([N+](=O)[O-])c2c1 13%
OC(COc1ccc(CNCCc2ccccc2F)cc1)CN1CCCCC1 (stereo not given) 5.86%
COCCNC(=S)N/N=C(\C)c1ccc(OC(F)F)cc1 21.1%
COCCNC(=S)N/N=C(\C)c1ccc(OC)cc1 13.8%
COC(=O)c1ccccc1NC(=O)CSc1n[nH]c(C)n1 0.8%
Cc1ccc(Cl)cc1NC(=O)C(NS(=O)(=O)c1cccs1)c1ccccc1 (stereo not given) 3.94%
CC(C)C(NS(=O)(=O)c1ccc2c(c1)OCCCO2)C(=O)O (stereo not given) -3.36%
Nc1ccc2nc(-c3ccc(-c4nc5ccc(N)cc5[nH]4)cc3)[nH]c2c1 12.1%
Nc1ccc2nc(-c3ccc(Cl)cc3)[nH]c2c1 28%
Cc1ccc(-n2nc(C(=O)O)nc2-c2ccccc2)cc1 38%
Cc1cc(=O)nc2c3ccccc3n(CC(=O)NCCC3=CCCCC3)n12 2.66%
COc1ccc(S(=O)(=O)N2CCOC2CNC(=O)C(=O)NCCc2ccccc2)cc1C (stereo not given) 6.95%
CN1CCN(CC(=O)N/N=C\c2c[nH]c3ccccc23)CC1 5.96%
O=C(O)c1ccc(N=Cc2c(O)ccc3ccccc23)cc1 6.09%
COc1cccc(/C=N/N2CCOCC2)c1O 3.29%
COc1cccc(C=Nc2ccc3c(c2)OCCO3)c1O 21.9%
CN1CCN(/N=C/c2c3ccccc3c(Cl)c3ccccc23)CC1 1.67%
Cc1ccc(O)c(N=Cc2cc(Cc3ccccc3)cc([N+](=O)[O-])c2O)c1 15.2%
O=[N+]([O-])c1ccc(N2CCOCC2)cc1NCc1ccccc1 5.38%
C=Cc1ccc(N=Cc2c(O)ccc3ccccc23)cc1 -18.3%
Cc1c(C(=O)N2CCOCC2)c(S(=O)(=O)Nc2ccc(OC(F)(F)F)cc2)c(C)n1C 4.66%
CC(=O)c1c(C)[nH]c(C(=O)OC2CCCCC2=O)c1C (stereo not given) 6.27%
Cc1ccsc1C=Nc1c(C)n(C)n(-c2ccccc2)c1=O 4.72%
COCCNC(=O)C(c1ccco1)N(C(=O)Cn1nnc2ccccc21)c1ccccc1C (stereo not given) 2.93%
Cc1ccc(CN2CC(C(=O)N(C)CC(=O)Nc3cccc(F)c3)CC2=O)cc1 (stereo not given) 25.6%
CC(CC(=O)N(C)c1c(N)n(Cc2ccccc2)c(=O)[nH]c1=O)c1ccccc1 (stereo not given) 12.7%
COc1ccccc1CNc1nc(S(=O)(=O)c2ccccc2)c(Cl)s1 21.1%
O=C(NC1CCCCC1)C(c1ccco1)N(CCc1ccccc1)C(=O)C(F)(F)F (stereo not given) 9.43%
COC(=O)c1cccc(NC(=O)c2cnn(C)c2)c1 3.5%
Cc1cc(Br)cc(C=Nc2ccc(N3CCOCC3)cc2)c1O 19.2%
C(=N\Nc1nc(Nc2ccccc2)nc(N2CCOCC2)n1)/c1c[nH]c2ccccc12 5.43%
Oc1c(Br)cc(Cl)cc1C=Nc1ccc(N2CCOCC2)cc1 17.2%
CN(C)c1nc(N/N=C/c2c[nH]c3ccccc23)nc(N2CCOCC2)n1 27.1%
Oc1cc(Br)ccc1C=Nc1ccc(N2CCCCC2)cc1 10.6%
Oc1c(Cl)cc(Cl)cc1C=Nc1ccc(N2CCOCC2)cc1 15.7%
O=C1[C@H]2[C@@H](c3ccc(Cl)cc3)N3C(=O)N(c4cccc(Cl)c4)C(=O)[C@@]3(Cc3ccccc3)[C@H]2C(=O)N1C1CCCCC1 6.67%
Cc1ccc(S(=O)(=O)N2CCN(S(=O)(=O)c3ccc4c(c3)OCCO4)CC2)cc1 2.43%
O=C(C1CCN(C2CC(=O)N(c3ccc(F)cc3)C2=O)CC1)N1CCOCC1 (stereo not given) 6.36%
